PubChem BioAssay AID488969 (Vanderbilt High Throughput Screening Facility, 2010)
Whole data set: some 110,000 compounds, median “z-score” near -0.1, cut for the highest 2% near 2. Shown is part of a subset that was picked to be rich in the highest values. Active and inactive are the calls of the source.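 The calls were made as follows: active = z-score in the third read window above 3 or below -3; inactive = the rest.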

Target: Metabotropic glutamate receptor 8 (Rattus norvegicus) (UniProt P70579)
Sequence (P70579 whole entry, looked up): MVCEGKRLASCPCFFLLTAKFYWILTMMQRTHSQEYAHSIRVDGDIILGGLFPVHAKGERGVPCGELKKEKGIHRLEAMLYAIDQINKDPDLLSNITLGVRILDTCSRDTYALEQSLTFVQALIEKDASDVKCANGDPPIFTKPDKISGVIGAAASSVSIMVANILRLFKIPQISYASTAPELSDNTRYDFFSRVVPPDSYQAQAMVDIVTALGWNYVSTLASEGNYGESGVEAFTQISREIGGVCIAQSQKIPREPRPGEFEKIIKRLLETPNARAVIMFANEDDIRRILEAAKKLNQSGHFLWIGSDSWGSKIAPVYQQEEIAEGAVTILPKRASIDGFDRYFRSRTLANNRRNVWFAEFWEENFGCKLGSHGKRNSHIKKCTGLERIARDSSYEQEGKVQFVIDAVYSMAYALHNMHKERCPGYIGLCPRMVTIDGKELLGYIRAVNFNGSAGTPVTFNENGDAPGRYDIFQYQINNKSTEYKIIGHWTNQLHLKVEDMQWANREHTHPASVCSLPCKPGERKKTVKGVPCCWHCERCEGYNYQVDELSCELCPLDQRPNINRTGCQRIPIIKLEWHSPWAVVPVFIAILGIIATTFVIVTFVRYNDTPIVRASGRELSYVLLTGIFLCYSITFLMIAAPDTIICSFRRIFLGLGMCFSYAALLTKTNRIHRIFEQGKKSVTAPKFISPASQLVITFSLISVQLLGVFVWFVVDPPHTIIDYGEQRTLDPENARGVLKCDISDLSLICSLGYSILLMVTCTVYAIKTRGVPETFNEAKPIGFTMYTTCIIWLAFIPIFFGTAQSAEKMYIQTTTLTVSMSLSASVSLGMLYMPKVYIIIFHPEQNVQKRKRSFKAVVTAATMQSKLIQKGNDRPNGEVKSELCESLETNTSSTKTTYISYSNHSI
Test: rat mGluR8 modulators via GIRK flux, primary screen, cell-based, thallium flux, HTS (AID 488969)
Conditions: HEK293 rat mGluR8, GIRK (G protein-gated inwardly rectifying potassium channel) thallium flux, FluoZin2; at 10 µM; stronger effect = higher value; submaximal glutamate (EC20) added with thallium

Going from COc1ccc(CNC(=O)C2CCN(c3nccs3)CC2)cc1 to COc1ccc(CNC(=O)COC(=O)CCC2CCCCC2)cc1, the z-score falls from -0.318 to -0.328.

Going from Cc1cc(NC(=O)CSc2nnc(-c3cccs3)n2N)no1 to Cc1ccc(C)c(-n2c(SCC(N)=O)nnc2-c2ccccn2)c1, the z-score rises from -0.647 to -0.142.

Going from COc1ccc2nc(SC(C(=O)c3ccccc3)c3ccccc3)nc(C)c2c1 (configuration not stated) to COc1cccc(N=Cc2c(O)n(-c3cccc(C)n3)c(=O)c3ccccc23)c1, the z-score falls from 0.574 to -0.226.

Going from CC(=O)c1cccc(S(=O)(=O)NCC2CCCCC2)c1 to O=C(CN1CCCCC1)Nc1cccc(Cl)c1Cl, the z-score falls from 0.0227 to -0.108.

Compared with COC(=O)/C(=C/Nc1cccc2ccccc12)[N+](=O)[O-], CCOC(=O)c1ccccc1Nc1cn(C(C)=O)c2ccccc12 is higher in z-score: -0.204 for the first, 2.73 for the second.

Compared with COC(=O)c1sccc1-c1ccc(/C=N/OCc2c(Cl)cccc2Cl)o1, CCOC(=O)C1=C(c2ccccc2)OC(N)=C(C#N)C1c1cccs1 (configuration not stated) is higher in z-score: -0.187 for the first, 0.288 for the second.

Compared with Cc1ccc(-c2c(C)n([O-])c3c([n+]2=O)CCCCC3)o1, CCC(C)c1ccccc1NC(=O)COC(=O)c1ccc2[nH]c3c(c2c1)CCCC3 (configuration not stated) is higher in z-score: -0.48 for the first, -0.0793 for the second.

Compared with CC(C)Sc1nc(C(F)(F)F)cc(=O)n1-c1ccccc1, O=C(CSc1nc(-c2ccccc2)cc(C(F)(F)F)n1)NCCN1CCOCC1 is higher in z-score: 0.426 for the first, 2.92 for the second.

First: COc1cc(-n2c(=O)c3ccccc3n(Cc3ccccc3)c2=O)cc(OC)c1OC
Second: CC(=O)Oc1c(C(=O)c2nnc(C)o2)c(=O)n(Cc2ccccc2)c2ccccc12
The z-score of the first is lower: -0.047 for the first, 2.07 for the second.

Compared with CC(=O)Oc1c(C(=O)c2nnc(C)o2)c(=O)n(C)c2ccccc12, CC(=O)n1cc(Nc2ccccc2C(=O)O)c2ccccc21 is lower in z-score: -0.074 for the first, -1.18 for the second.

Going from CCc1ccc(NC(=O)N(CCCOC(C)C)C2CCN(C(C)=O)CC2)cc1 to CCOC(=O)C(CCCOc1cccc(CC)c1)C(=O)OCC, the z-score falls from 0.807 to 0.094.

Going from O=C(Nc1nccs1)c1ccc2nccnc2c1 to CC(C)(C)NC(=O)c1ccc2nccnc2c1, the z-score rises from 0.133 to 0.232.

Going from O=C(CCC(=O)OCC(=O)c1ccc(Cl)cc1Cl)Nc1cccc2cccnc12 to O=C(CCC(=O)Nc1ccccc1)NNC(=O)COc1ccccc1, the z-score falls from 0.0344 to -0.00186.

Going from O=C(NCc1ccco1)C(c1ccc(F)cc1)N(CC1CCCO1)C(=O)Cn1nnc2ccccc21 (configuration not stated) to O=C(CSc1nnc(-c2ccccc2)n1Cc1ccco1)Nc1ccc(S(=O)(=O)N2CCCC2)cc1, the z-score falls from -0.299 to -1.61.

Compared with CCOC(=O)c1nnn(CC(=O)N2N=C(c3cc(C)ccc3C)CC2c2ccc(OC)cc2)c1C(=O)OCC (configuration not stated), CCOC(=O)/C(=C/c1ccc(OC)cc1)NC(=O)c1ccco1 is higher in z-score: -0.378 for the first, -0.186 for the second.

First: COc1ccc(/C(N)=N/OC(=O)Oc2ccccc2)cc1OC
Second: COc1ccc(C2C(C(=O)Nc3cccc(C)n3)c3ccccc3C(=O)N2C)cc1OC (configuration not stated)
The z-score of the first is lower: -0.183 for the first, -0.119 for the second.

Compared with O=C(CSc1nc2cc(Cl)ccc2c(=O)n1Cc1ccco1)Nc1ccc(S(=O)(=O)N2CCOCC2)cc1, COC(=O)c1ccc2c(=O)n(Cc3ccco3)c(SCC(=O)Nc3ccc(C)c(Cl)c3)nc2c1 is lower in z-score: 2.05 for the first, 0.24 for the second.

Going from CNS(=O)(=O)c1cc(C(=O)NCc2ccco2)ccc1Cl to Cc1ccc(C)c(NS(=O)(=O)c2cc(C(=O)NCc3ccco3)ccc2C)c1, the z-score falls from 0.119 to -0.408.

Going from CCOc1ccc(NC(=S)N(CCCN2CCOCC2)Cc2cn(C)c3ccccc23)cc1 to COc1ccc(NC(=O)c2nc[nH]c2C(=O)Nc2ccccc2C)cc1, the z-score rises from -0.232 to 0.48.

Compared with N=c1n(Cc2ccccc2)c2ccccc2n1CC(O)c1ccccc1 (configuration not stated), Cc1ccc(C(=O)N/C(=C\c2ccccc2)C(=O)OCc2ccccc2)cc1 is lower in z-score: 0.899 for the first, -0.52 for the second.

Compared with CCc1cccc(CC)c1NC(=O)COC(=O)c1ccc2c(c1)S(=O)(=O)c1ccccc1C2=O, CCC(C)c1ccccc1NC(=O)COC(=O)c1ccc2c(c1)S(=O)(=O)c1ccccc1C2=O (configuration not stated) is higher in z-score: -0.326 for the first, 2.17 for the second.

First: C=CCn1c(-c2cccc(OC)c2)n[nH]c1=S
Second: COc1ccc(/C(C)=C2/SC(=S)N(CCC(=O)O)C2=O)cc1
The z-score of the first is higher: -0.21 for the first, -0.343 for the second.

Compared with CCCn1c(SCC(=O)Nc2nnc(-c3ccccc3)s2)nnc1-c1ccccn1, Cc1ccc(-n2c(SCC(N)=O)nnc2-c2ccccn2)cc1 is higher in z-score: -0.176 for the first, 2.09 for the second.

First: CCOC(=O)C1=C(CSc2nc(-c3ccccc3)ccc2C#N)OC(N)=C(C#N)C1c1cccnc1 (configuration not stated)
Second: CCOC(=O)C1=C(CSc2nc(-c3ccccc3)ccc2C#N)OC(N)=C(C#N)C1c1ccccc1 (configuration not stated)
The z-score of the first is lower: -0.107 for the first, 2.03 for the second.

Compared with CCOC(=O)C1=C(CC)OC(N)=C(C#N)C1c1cccs1 (configuration not stated), CCOC(=O)C1=C(CSc2nc(-c3ccccc3)ccc2C#N)OC(N)=C(C#N)C1c1ccc(OC)cc1 (configuration not stated) is higher in z-score: -0.237 for the first, 0.0604 for the second.

Going from Cc1[nH]c2ccccc2c1/C=N/NC(=O)c1cc(-c2cccs2)[nH]n1 to Cc1ccc(C)c(NC(=O)c2cnn3ccccc23)c1, the z-score rises from -0.101 to -0.0235.

Compared with Cn1c(=O)[nH]c(=O)c2c1nc(NCCCn1ccnc1)n2Cc1ccc(F)cc1, Cc1cccc2c(=O)cc(C)n(Cc3ccccc3)c12 is lower in z-score: 0.613 for the first, -0.148 for the second.

Compared with Cc1cc(Nc2cccc([N+](=O)[O-])c2)n2c(nc3ccccc32)c1C#N, Cc1cccc(Oc2nc(-c3ccccc3)cc(C)c2S(C)(=O)=O)c1C is higher in z-score: 0.0405 for the first, 0.102 for the second.

First: Cc1cccc(-n2c(O)c(C=Nc3c(C)n(C)n(-c4ccccc4)c3=O)c3ccccc3c2=O)n1
Second: Cc1cccc(NC(=O)COC(=O)c2ccccc2-c2nc3ccccc3s2)c1C
The z-score of the first is higher: -0.137 for the first, -0.272 for the second.

Compared with Cc1ccn2c(C(=O)N/N=C/c3ccc(CNC(=O)C(=O)Nc4ccc(C)c(C)c4)o3)c(C)nc2c1, Cc1ccccc1NC(=O)c1nc[nH]c1C(=O)NCc1ccccc1 is higher in z-score: 0.623 for the first, 2.57 for the second.

Compared with CNC(=O)c1[nH]cnc1C(=O)Nc1ccccc1C, CCOC(=O)c1ccccc1NC(=O)COC is lower in z-score: 0.825 for the first, -0.129 for the second.

Compared with COc1ccc(-c2nc(C)ncc2-c2csc(C)n2)c(O)c1, Cc1ccc(-n2c(SCC(N)=O)nnc2-c2ccccn2)cc1C is higher in z-score: -0.348 for the first, 0.0328 for the second.

Compared with CN1/C(=C/C(=O)c2ccc(Cl)cc2)Sc2cc3c(cc21)OCO3, Cc1ccccc1-c1nnn(CC(=O)N2CCN(S(=O)(=O)c3ccc(Cl)cc3)CC2)n1 is higher in z-score: -1.93 for the first, -0.031 for the second.

Compared with CC(C)CCN1C(=O)CCC1(C)C(=O)NC1CCCCCCC1 (configuration not stated), O=C(CC(c1ccco1)C1CCCCC1=O)c1ccccc1 (configuration not stated) is lower in z-score: -0.383 for the first, -0.656 for the second.

First: CCOC(=O)C1C(=O)C=C(c2ccc(C)cc2)CC1c1ccco1 (configuration not stated)
Second: CCOC(=O)C1C(=O)C=C(c2ccc(NS(C)(=O)=O)cc2)CC1c1ccco1 (configuration not stated)
The z-score of the first is lower: -0.0925 for the first, 2.57 for the second.

Going from CCOC(=O)C1C(=O)C=C(c2cccc(NS(C)(=O)=O)c2)CC1c1ccco1 (configuration not stated) to CCOC(=O)Cn1c(C)cc(=O)c2cccc(C)c21, the z-score rises from -0.737 to -0.0778.

Going from NNC(=O)C=C1CCN(c2ncc(C(F)(F)F)cc2Cl)CC1 to O=C(CSc1nc(-c2ccc(F)cc2)cc(C(F)(F)F)n1)NCCN1CCOCC1, the z-score rises from 0.00385 to 0.00416.

Compared with CCOC(=O)C(CCOc1cccc(CC)c1)C(=O)OCC, CCN(CC)CCCn1c(C)cc2c(c1=O)C(c1cccc(Cl)c1)C(C#N)=C(N)O2 (configuration not stated) is higher in z-score: -0.709 for the first, 2.38 for the second.

Going from O=C(Nc1cccc(-c2nc3ccccc3s2)c1)c1cc(-n2cnnc2)ccc1Cl to COc1ccc(-c2csc(NC(=O)C3CCCCN3S(=O)(=O)c3ccccc3)n2)cc1 (configuration not stated), the z-score rises from -0.00826 to 1.82.

Going from CC(C)Oc1ccc(C2CC(=O)N(c3ccccc3)C2=O)cc1 (configuration not stated) to COc1ccc(N2C(=O)CC(c3ccc(OC(C)C)cc3)C2=O)cc1 (configuration not stated), the z-score falls from 2.33 to -0.209.

Going from CC(C)Oc1ccc(C2CC(=O)N(c3ccc(N(C)C)cc3)C2=O)cc1 (configuration not stated) to CCOc1ccc(N(CC(=O)NN=C2CCN(C)CC2)S(C)(=O)=O)cc1, the z-score falls from -0.0638 to -0.0704.

Compared with CC(Oc1ccccc1)C(=O)NC1CCN(Cc2ccccc2)CC1 (configuration not stated), O=C(CSc1ccccc1Cl)NC1CCCc2ccccc21 (configuration not stated) is higher in z-score: -2.68 for the first, -0.386 for the second.

Compared with C=CCSc1nnc(NC(=O)CSc2ccccn2)s1, O=C(COc1ccccc1)NCCc1cn2ccsc2n1 is higher in z-score: -0.421 for the first, 0.183 for the second.

Compared with Cc1ccc(C)n1-c1ccc(N2CCOCC2)nc1, O=C(NCc1ccco1)C1CCN(c2ccc(N3CCOCC3)nn2)CC1 is higher in z-score: -0.064 for the first, 0.321 for the second.

Going from COc1ccc(-c2cc(C(F)(F)F)nc(SCC(=O)NCCN3CCOCC3)n2)cc1OC to COc1cc(CCN2C(=O)c3cccc4cccc(c34)C2=O)c(S(=O)(=O)NCCCO)cc1OC, the z-score falls from 0.846 to 0.452.

First: CCCCn1c(N)c(-c2nc3ccccc3s2)c2c([N+](=O)[O-])nn(C)c(=O)c21
Second: CCN(CC)CCCn1c(C)cc2c(c1=O)C(c1ccccc1)C(C#N)=C(N)O2 (configuration not stated)
The z-score of the first is higher: 1.31 for the first, 0.538 for the second.

First: Cn1c(=O)c2c(ncn2CC(=O)N/N=C/C(Br)=C/c2ccccc2)n(C)c1=O
Second: Cn1c(=O)c2c(ncn2CC(=O)N/N=C/c2ccco2)n(C)c1=O
The z-score of the first is lower: 0.116 for the first, 1.59 for the second.

Compared with Cn1c(=O)c2c(ncn2CC(=O)N/N=C/c2ccc(Br)s2)n(C)c1=O, O=C(Cc1ccccc1)N/N=C/c1ccc(OC(=O)/C=C\c2ccco2)cc1 is lower in z-score: 2.47 for the first, -0.0554 for the second.

Going from CCN(CC)CCCn1c(C)cc2c(c1=O)C(c1ccc(OC)c(OC)c1OC)C(C#N)=C(N)O2 (configuration not stated) to CCSc1ncnc2sc3c(c12)CCC3, the z-score rises from -0.47 to -0.0891.

Going from O=S(=O)(/N=C(/Nc1ccc(F)c(F)c1F)c1ccccc1)c1ccccc1 to O=C(NCc1ccc(Cl)cc1Cl)C(=O)N1CCCCC1, the z-score rises from -0.125 to 0.112.

With CC(C#N)Sc1ncnc2sc3c(c12)CCC3 (configuration not stated) the z-score was 0.00954.

With CC(C)(C)c1csc(NC(=O)c2ccc3nccnc3c2)n1 the z-score was 5.29 (active).
CCOC(=O)CC1=C(C(=O)OCC)C(c2cccs2)C(C#N)=C(N)O1 (configuration not stated) was tested, and the z-score was 3.6 (active).
Cc1cccc(-n2c(O)c(/C=N/NC(=O)c3ccccc3Cl)c3ccccc3c2=O)n1 was tested, and the z-score was 5.65 (active).
With CCOC(=O)C(CCCCOc1cccc(CC)c1)C(=O)OCC the z-score was 3.18 (active).
Cc1cccc2c(=O)cc(C)n(CC(=O)N3CCCCC3)c12 was tested, and the z-score was 3.39 (active).
In the case of Cc1cc(C)nc(Sc2ncnc3sc4c(c23)CCC4)n1, the z-score was 5.12 (active).
